Screening results: PubChem BioAssay, National Center for Advancing Translational Sciences (NCATS)
LmPK inhibitor: blocks Leishmania mexicana pyruvate kinase activity; purified LmPK, Kinase-Glo ATP luminescence, 1 h; actives 0.37% (n = 290,000); Potency, µM (titrated, usually from 57.5 µM), without a hit: top-dose activity change, negative = inhibition, usual class: inhibitors; note: potency is the fitted concentration of half-maximal effect
Target sequence (Q27686 whole entry, looked up): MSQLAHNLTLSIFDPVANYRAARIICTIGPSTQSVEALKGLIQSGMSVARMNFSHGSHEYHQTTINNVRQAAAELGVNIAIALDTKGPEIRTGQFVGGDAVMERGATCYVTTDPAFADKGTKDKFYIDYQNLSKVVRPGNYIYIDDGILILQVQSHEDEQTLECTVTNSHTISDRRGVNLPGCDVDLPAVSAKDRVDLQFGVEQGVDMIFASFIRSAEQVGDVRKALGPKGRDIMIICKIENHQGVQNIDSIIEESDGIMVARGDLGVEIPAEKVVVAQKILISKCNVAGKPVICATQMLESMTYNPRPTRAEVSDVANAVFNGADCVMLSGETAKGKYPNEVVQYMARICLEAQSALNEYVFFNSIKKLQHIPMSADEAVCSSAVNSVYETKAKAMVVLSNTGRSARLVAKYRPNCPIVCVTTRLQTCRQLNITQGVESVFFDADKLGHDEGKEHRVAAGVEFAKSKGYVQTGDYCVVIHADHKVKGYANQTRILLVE
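Screened at intermediate enzyme activity to detect both inhibitors and activators: LmPK at 0.1 nM, with a 0.5 nM enzyme column as activation reference. PEP 0.5 mM, ADP 0.1 mM; ATP detected by luminescence after 1 h.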
Tb PYK inh: inhibitors of Trypanosoma brucei pyruvate kinase; Potency, µM (highest dose often 76.8 µM), without a hit: top-dose activity, negative = inhibition, most hits filed as inhibitors; actives 0.12% (n = 410,000); TbPYK enzyme, Kinase-Glo Plus ATP luminescence, 45 min; Q57TT1; note: potency is the fitted concentration of half-maximal effect; nearly all actives have a fitted effect of over 50% in size
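TbPYK + substrate in 50 mM TEA pH 7.2, 100 mM KCl, 10 mM MgCl2, 0.05% BSA, 0.01% Tween-20; cpd pinned; ADP 130 uM final; 45 min RT; Kinase-Glo Plus 10 min; luminescence endpoint.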
Vaccinia Venus: vaccinia inhibition (Venus reporter); Potency, µM (top dose mostly 36.5 µM), for the others: top-dose activity change, negative = inhibition, most hits filed as inhibitors; Vaccinia virus Venus reporter expression, fluorescence; actives 0.46% (n = 330,000); calls by dose curve; tested in A549 cells; note: potency is the fitted concentration of half-maximal effect; nearly all actives have a fitted effect of over 30% in size
HCMV inh: inhibitors of human cytomegalovirus. HFF cells, HCMV-luciferase reporter, 72 h; stronger effect = lower value. activity change, negative = inhibition, % at 57.5 µM. actives 4.5% (n = 410,000). AID 1259415; in the data active = activity change below about -60%; inconclusive = no clear call, values can overlap the other calls; inactive = above about -39%
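Steps: HFFs plated, 16 h 37C; compounds added; HCMV-luciferase added to MOI 1 PFU/cell; 72 h 37C; OneGlo reagent, 5 min room temperature; luminescence read, normalized to controls.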
VACV mCherry inh: inhibitors of vaccinia virus infection (mCherry reporter signal); Vaccinia virus mCherry reporter infection, fluorescence; Potency, µM (highest dose often 36.5 µM), for inactives: at the top dose activity change, negative = inhibition, hits mostly inhibitors; actives 0.63% (n = 310,000); AID 720579; calls by dose curve; tested in A549 cells; note: potency is the fitted concentration of half-maximal effect; nearly all actives have a fitted effect of over 35% in size
* hit, by the source's call; [ ] = remark or other dose. Compounds with a hit are over-represented: about 5% of the library has one in this group of screens. Unless noted, calls come from the whole dose curve; as a rule, active = well fitted curve in the direction sought with a large enough effect; inconclusive = small, poorly fitted or top-dose-only effect, or another doubt; inactive = no such curve, though single readings can be large; an effect the other way counts as inactive or inconclusive. % is set by controls: 0 for no effect and ±100 for the full control effect.

Results for O=C(Nc1ccc(Cl)cc1)c1csc(COCCO)n1 ?
Tb PYK inh: 8.6%; Vaccinia Venus: -0.1%; HCMV inh: 4.0; VACV mCherry inh: 1.3%

Results for COCCCNC(=O)c1ccc([N+](=O)[O-])cc1 ?
LmPK inhibitor: -0.9%; Tb PYK inh: -6.4%; Vaccinia Venus: -16.5%; HCMV inh: -0.3; VACV mCherry inh: inactive

Results for Cc1ccsc1C(=O)Nc1cc(C(C)(C)C)nn1-c1ccccc1 ?
LmPK inhibitor: 7.9%; Tb PYK inh: -0.1%; HCMV inh: -109.7*

What do the screens show for `COc1cccc(-c2nc(CS(=O)(=O)CC(=O)NC3CCCC3)c(C)o2)c1`?
LmPK inhibitor: 1.5%; Tb PYK inh: 2.6%; Vaccinia Venus: -18.3%; HCMV inh: -21.3; VACV mCherry inh: -19.8%

How did OCc1ccccc1O[C@@H]1O[C@H](CO)[C@@H](O)[C@H](O)[C@H]1O do in these assays?
LmPK inhibitor: -7.8%; Tb PYK inh: 4.7%; Vaccinia Venus: -5.4%; VACV mCherry inh: -7.7%

How did Cc1ccccc1NC(=O)COC(=O)c1cc(=O)c2ccccc2o1 do in these assays?
LmPK inhibitor: -3.6%

How did CCn1nc(C(=O)NNC(=O)c2ccccc2OCc2c(C)noc2C)c2ccccc2c1=O do in these assays?
Tb PYK inh: 0.1%; HCMV inh: -82.8*

Results for CSc1ccc(CCNC(=O)Cn2ncc3c([nH]c4ccccc43)c2=O)cc1 ?
LmPK inhibitor: 0.0%; Tb PYK inh: 10.4%; Vaccinia Venus: -16.2%; HCMV inh: 4.9; VACV mCherry inh: 1.4%

Results for C=CCNc1nc(-c2ccccn2)nnc1-c1ccccc1 ?
LmPK inhibitor: -0.2%; Tb PYK inh: -6.0%; Vaccinia Venus: inconclusive; HCMV inh: -102.9*; VACV mCherry inh: 28.2µM*

How did CCN(Cc1ccncc1)C(=S)Nc1ccc(Cl)cc1 do in these assays?
LmPK inhibitor: 8.0%; Tb PYK inh: -1.4%; Vaccinia Venus: -9.8%; HCMV inh: -28.5; VACV mCherry inh: inactive

How did COc1ccc(NS(=O)(=O)c2cccc(C(=O)NCC3(N4CCCCC4)CCCCC3)c2)cc1 do in these assays?
Tb PYK inh: -2.7%; Vaccinia Venus: -14.6%; HCMV inh: -7.0; VACV mCherry inh: inactive

What do the screens show for `Cc1ccc(NS(=O)(=O)c2cn(C)c(C)n2)c(Br)c1`?
Tb PYK inh: 0.0%; Vaccinia Venus: 3.4%; HCMV inh: 11.6; VACV mCherry inh: -6.8%

How did C=C1CCC[C@]2(C)C[C@H]3OC(=O)C(CNCC(OC)OC)[C@H]3CC12 (stereo not given in full) do in these assays?
LmPK inhibitor: 6.2%; Tb PYK inh: -3.7%; Vaccinia Venus: inconclusive; HCMV inh: -30.2; VACV mCherry inh: 4.47µM*

How did COc1ccc(C(=O)/C=C/C(=O)N(CC(=O)NCCC(C)C)Cc2cccs2)c(O)c1 do in these assays?
LmPK inhibitor: -16.1%; Tb PYK inh: inconclusive; HCMV inh: -99.8*

How did c1ccc2c3c([nH]c2c1)CCNC3 do in these assays?
LmPK inhibitor: 2.2%; Tb PYK inh: 2.9%; Vaccinia Venus: 0.7%; HCMV inh: 73.7; VACV mCherry inh: inconclusive

How did Cc1ccc2c(c1)N(C)/C(=C/c1cccc[n+]1C)S2 do in these assays?
LmPK inhibitor: -2.1%; Tb PYK inh: 0.9%; Vaccinia Venus: inconclusive; HCMV inh: -97.9*; VACV mCherry inh: inactive

How did COC(=O)[C@]1(Cc2ccccc2)N[C@H](CN(C)C(=O)Nc2ccc(C(F)(F)F)cc2)[C@@H]2C(=O)N(Cc3ccccc3)C(=O)[C@@H]21 do in these assays?
Tb PYK inh: 2.4%; Vaccinia Venus: 10µM*; HCMV inh: -11.4; VACV mCherry inh: inconclusive

Results for CCOC(=O)C(=O)N/N=C/c1cccc(Br)c1 ?
LmPK inhibitor: 2.8%; Tb PYK inh: 6.8%; Vaccinia Venus: -6.8%; HCMV inh: 13.8; VACV mCherry inh: inactive

What do the screens show for `COc1ccc(-c2cc(C(F)(F)F)nc(SCC(=O)NCc3ccc(F)cc3)n2)cc1`?
Tb PYK inh: -6.2%; Vaccinia Venus: -14.0%; HCMV inh: -23.6; VACV mCherry inh: -20.6%

Results for Nc1ccn([C@@H]2O[C@H](CO)[C@@H](O)[C@@H]2O)c(=O)n1 ?
LmPK inhibitor: -0.7%; Tb PYK inh: 3.9%; Vaccinia Venus: inconclusive; HCMV inh: -99.5*; VACV mCherry inh: 0.501µM*

What do the screens show for `O=C1CNC(=S)N1C1CCCCCC1`?
LmPK inhibitor: -11.7%; Tb PYK inh: -7.1%; Vaccinia Venus: 10.1%; HCMV inh: -2.0; VACV mCherry inh: inactive

What do the screens show for `CCOc1ccc(NC(=O)C2CCCN(c3nn4c(=O)cc(C)nc4s3)C2)cc1` (stereo not given)?
LmPK inhibitor: -7.6%; Tb PYK inh: 0.0%; HCMV inh: -14.2

How did Nc1ccn(C2OC(CO)C(O)C2F)c(=O)n1 (stereo not given) do in these assays?
Tb PYK inh: -7.1%; Vaccinia Venus: inconclusive; HCMV inh: -81.6*; VACV mCherry inh: inconclusive

How did CCOC(=O)[C@]12Cc3cc(C)ccc3[C@H]1N(C1CCCCC1)C(=O)c1cc(OC)ccc12 do in these assays?
Tb PYK inh: -0.7%; Vaccinia Venus: inconclusive; HCMV inh: -103.5*; VACV mCherry inh: inconclusive

Results for CN1CCN(Cc2cc(=O)oc3cc4c(cc23)CCC4)CC1 ?
LmPK inhibitor: 4.5%; Tb PYK inh: -11.0%; HCMV inh: 2.4

What do the screens show for `Oc1ccccc1/C=N/Nc1ncc(Br)cn1`?
LmPK inhibitor: -7.9%; Tb PYK inh: 4.9%; Vaccinia Venus: inconclusive; HCMV inh: -98.1*; VACV mCherry inh: inconclusive

Results for COCCN(C(=O)COC(=O)COc1ccc(Cl)c(C)c1)c1c(N)n(Cc2ccccc2)c(=O)[nH]c1=O ?
LmPK inhibitor: -4.4%; Tb PYK inh: 5.4%; Vaccinia Venus: -3.0%; HCMV inh: -39.8; VACV mCherry inh: -10.5%

Results for CCOC(=O)CN(C(=O)CSc1nnnn1C)c1ccccc1 ?
Tb PYK inh: 18.4%; Vaccinia Venus: -0.4%; HCMV inh: 57.9; VACV mCherry inh: -4.2%

Results for O=[N+]([O-])c1ccc(C[n+]2cccc3c4ccccc4ccc32)cc1 ?
LmPK inhibitor: 9.2%; Tb PYK inh: 4.3%; Vaccinia Venus: -26.1%; HCMV inh: -80.6*; VACV mCherry inh: inconclusive

What do the screens show for `CCC(=NCCCN1CCOCC1)c1c(O)n(-c2ccccc2C)c(=O)[nH]c1=O`?
LmPK inhibitor: 1.4%; Tb PYK inh: -5.5%; HCMV inh: -5.9
